From PubChem
G9a inh: inhibitors of human histone lysine methyltransferase G9a. 350,000 compounds, 8.8% hits. Q96KQ7. Potency, µM (series often up to 102 µM), actives largely listed as inhibitors. G9a H3K9 monomethylation, AlphaScreen, 2 h. AID 504332; also: nearly all actives have a fitted effect of over 75% in size
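Compounds were preincubated with 20 nM G9a for 15 min, after which biotinylated H3K9 peptide (500 nM) and SAM (20 uM) started a 2 h room-temperature reaction. Monomethylated product was quantified by antibody-based AlphaScreen chemiluminescence.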
JMJD2A Tudor inh: blocks the human JMJD2A Tudor domain; AID 504339; Potency, µM (highest dose often 114 µM), most hits filed as inhibitors; O75164; 390,000 compounds, 4.4% hits; AlphaScreen JMJD2A-Tudor / H3K4me3 peptide binding; also: nearly all actives have a fitted effect of over 50% in size
CtBP-E1A inh: CtBP/E1A binding inhibition; AlphaScreen GST-E1A/His-CtBP binding, 1536-well; stronger effect = lower value; activity change, % (no concentration beside the values); 340,000 compounds, 0.49% hits; AID 651724; in the data active = activity change below about -65%; inconclusive = mostly about -30% to -63%
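In 5 uL wells, 23 nL compound meets equimolar GST-E1A and His-CtBP (5X stock 125 nM each) for 2 h, 37 °C. Beads (5X, 50 ug/mL) then 1 h, 37 °C, dark.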
BAZ2B block: blocks human BAZ2B; Q9UIF8; AlphaScreen BAZ2B-H3K14Ac peptide displacement; Potency, µM (top dose mostly 114 µM), actives largely listed as inhibitors; 360,000 compounds, 4.4% hits; also: nearly all actives have a fitted effect of over 60% in size
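BAZ2B (50 nM) with biotin-H3(5-23)K14Ac peptide (50 nM) in PBS pH 7.4, 0.01% Tween-20, preformed 30 min, then compound 30 min at room temperature; top concentration 110uM. AlphaScreen streptavidin donor/nickel chelate acceptor beads (10 ug/mL final), 20 min dark, signal read.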
HP1b chromo inh: HP1-beta chromodomain-methylated histone interaction inhibition. 390,000 compounds, 0.56% hits. AlphaScreen HP1-beta / biotin-H3K9me3 peptide binding. AID 540317. P83916. Potency, µM (doses to about 114 µM), usual class: inhibitors; also: nearly all actives have a fitted effect of over 70% in size
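Compound inhibition of the preformed complex between 50 nM HP1-beta and 50 nM biotinylated H3K9me3 peptide was read by AlphaScreen. Buffer was PBS pH 7.4 with 0.01% Tween-20. Incubations ran 30 min at room temperature, with 10 ug/mL donor/acceptor beads.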
Six1-Eya2 inh: Six1/Eya2 interaction inhibition; Q15475+O00167; AlphaScreen GST-Six1/His-Eya2 binding, biochemical; stronger effect = lower value; activity change, % (no concentration beside the values); 360,000 compounds, 0.56% hits; AID 651725; in the data active = activity change below about -65%; inconclusive = mostly about -30% to -63%
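AlphaScreen luminescence read after one hour at 37 °C in darkness. Pin-transferred compounds met GST-Six1 and His-Eya2 protein (5X stock 250 nM/500 nM) plus glutathione donor and Ni-chelate acceptor beads (5X, 50 ug/mL).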
Of the large screens only hits and unclear results are named; the others gave an inactive call. In the library only some 10% were active in any assay of this set; here they are far more common. Unless noted, calls follow the shape of the dose curve; as a rule, active = well fitted inhibition curve with a large enough effect; inconclusive = small, poorly fitted or top-dose-only effect; inactive = no such curve, though single readings can be large or run the other way.

CC1=C(C(=O)N2CCOCC2)CC(CC(=O)NCCCN(C)C)C(=O)N1CCCN1CCCC1=O (stereo not given)	none (no result: G9a inh, JMJD2A Tudor inh, BAZ2B block, HP1b chromo inh)
NC(=O)CC(NC(=O)c1cccc(Br)c1)c1ccc(N2CCN(c3ccc(F)cc3)CC2)c([N+](=O)[O-])c1 (stereo not given)	G9a inh 45µM, JMJD2A Tudor inh inconclusive, BAZ2B block inconclusive
Cc1[nH]c2ccccc2c1/C=N/Nc1nncn1N	G9a inh 35µM, BAZ2B block 50µM
O=C(OCC12CC3CC(CC(C3)C1)C2)c1ccc(NCc2cc(O)ccc2O)cc1	JMJD2A Tudor inh 50.1µM, HP1b chromo inh 15.8µM (no result: G9a inh, BAZ2B block)
NS(=O)(=O)c1ccc(NNC(=O)c2ccccc2)cc1	none (no result: G9a inh, CtBP-E1A inh)
CC(=O)Nc1cc(-c2cccc(F)c2)cn2c(-c3ccc(F)cc3)cnc12	none (no result: G9a inh, JMJD2A Tudor inh, BAZ2B block, HP1b chromo inh)
CCCCN(CC)C(=O)CCNS(=O)(=O)c1ccc2c(c1)c(=O)n(C)c(=O)n2C	none (no result: CtBP-E1A inh, Six1-Eya2 inh)
CC1C(=O)N2CCCc3cc(NC(=O)COc4ccc(Cl)cc4)cc1c32 (stereo not given)	G9a inh 50.1µM
Nc1nonc1C(=O)N/N=C/c1ccc(-c2cccc(C(=O)O)c2)o1	G9a inh 32µM, BAZ2B block inconclusive (no result: JMJD2A Tudor inh, CtBP-E1A inh, HP1b chromo inh, Six1-Eya2 inh)
COc1cc(NC(=O)C2CCN(S(=O)(=O)c3cccs3)CC2)c(C(=O)O)cc1OC	none (no result: G9a inh, JMJD2A Tudor inh, BAZ2B block, HP1b chromo inh)
CC(=O)NC1=NN(C(C)=O)C(C)(c2ccccc2)S1 (stereo not given)	G9a inh inconclusive, BAZ2B block 45µM
COc1ccc(-n2nc(C(=O)N3CCC(N4CCCCC4)CC3)c3c4ccccc4n(C)c3c2=O)cc1	none
COc1cccc(C(=O)N2CCN(C3CCN(Cc4ccccc4)CC3)CC2)c1OC	G9a inh inconclusive, JMJD2A Tudor inh 0.794µM, BAZ2B block 17.8µM, HP1b chromo inh 22.4µM
C=CCNC(=O)O/N=C/c1csc([N+](=O)[O-])c1	none (no result: G9a inh)
COc1ccc(C2=Nc3ccccc3N(C(=O)c3ccncc3)C2C(=O)NC(C)C)cc1 (stereo not given)	none (no result: G9a inh, JMJD2A Tudor inh, BAZ2B block, HP1b chromo inh)
CCOc1cc(CN2CCN(S(=O)(=O)Cc3ccccc3)CC2)ccc1OC	none
COc1ccc(C(=O)/C=C/C(=O)N(CC(=O)NC2CCCCC2)Cc2ccc(F)cc2)c(O)c1	none (no result: G9a inh)
CC(c1ccccc1)n1c(-c2ccc(Cl)cc2)n[nH]c1=S (stereo not given)	none (no result: G9a inh)
Cc1nnc(SCC(=O)N(C)CC(=O)Nc2ccccc2Cl)s1	G9a inh 50µM
Cn1cnnc1SC/C(O)=C(\C#N)c1nc2ccccc2[nH]1	G9a inh inconclusive, JMJD2A Tudor inh 25µM, BAZ2B block 50µM
CCC(C)Nc1nc(N)c([N+](=O)[O-])c(Nc2ccccc2OC)n1 (stereo not given)	G9a inh 45µM, JMJD2A Tudor inh inconclusive, BAZ2B block inconclusive, HP1b chromo inh inconclusive
CC(C)(C)OC1NS(=O)(=O)OCC1NCOC(Cl)(Cl)Cl (stereo not given)	G9a inh 31.6µM, JMJD2A Tudor inh 79.4µM, BAZ2B block 50.1µM
COc1cc(C2C3=C(Nc4ncnn42)c2ccccc2CC3)cc(OC)c1OC (stereo not given)	G9a inh 32µM
COc1ccccc1C(=O)NC(=S)N1CCCc2ccccc21	G9a inh 10µM, JMJD2A Tudor inh inconclusive, BAZ2B block inconclusive
CN1CCN(C(=S)Nc2ccccc2Cl)CC1	none
C=CCn1c(SCc2nc3ccccc3c(=O)[nH]2)nnc1-c1cc2cc(Cl)ccc2o1	none
CC(C)(C)c1ccc(-c2cc(N)n[nH]2)cc1	JMJD2A Tudor inh inconclusive
Cc1ccc(C(=O)c2c(N)c(C(=O)Nc3ccccc3Cl)c3ccccn23)cc1	none (no result: CtBP-E1A inh, Six1-Eya2 inh)
N#C/C(=N\Nc1cccc(Cl)c1)C(=O)c1ccccc1	G9a inh 25µM, JMJD2A Tudor inh inconclusive, BAZ2B block 45µM, HP1b chromo inh inconclusive
Cc1ccc2ccc(C(Nc3ccccc3)c3ccc(Cl)cc3)c(O)c2n1 (stereo not given)	none (no result: G9a inh, JMJD2A Tudor inh, BAZ2B block, HP1b chromo inh)
c1ccc(Nc2nc(N3CCOCC3)nc(N3CCOCC3)n2)cc1	G9a inh inconclusive
COc1ccc(-c2oc3c(c2C(=O)OCCO)C(OCCO)CCC3)cc1 (stereo not given)	none (no result: G9a inh, JMJD2A Tudor inh, BAZ2B block, HP1b chromo inh)
Cc1ccc(-c2nc3sccn3c2Nc2ccccc2C)cc1	G9a inh 12.6µM, JMJD2A Tudor inh 44.7µM, BAZ2B block 7.08µM, HP1b chromo inh inconclusive (no result: CtBP-E1A inh, Six1-Eya2 inh)
O=S(=O)(Nc1ccc(O)c2ccccc12)c1ccc(Br)cc1	G9a inh 40µM, BAZ2B block 45µM (no result: JMJD2A Tudor inh, CtBP-E1A inh, HP1b chromo inh, Six1-Eya2 inh)
CNC(=S)Nc1ccc2nc(C)c(C)nc2c1	G9a inh inconclusive, BAZ2B block inconclusive
O=c1[nH]c(Cc2ccc(F)cc2)nc2scc(-c3ccc(F)cc3)c12	G9a inh 3.55µM, JMJD2A Tudor inh inconclusive, HP1b chromo inh inconclusive
O=C(c1cc2c(s1)CCCC2)n1cccn1	none
Cc1ccc(S(=O)(=O)CCN2CCC(n3cccc3)CC2)cc1	BAZ2B block 40µM (no result: G9a inh)
COCC(C)n1c(C)cc(C(=O)COC(=O)c2nc3nc(C)cc(C)n3n2)c1C (stereo not given)	G9a inh 56µM
Nc1ccc(C(=O)Nc2ccc(Nc3ccncc3)cc2)cc1	none (no result: CtBP-E1A inh)
N#Cc1c(C(F)(F)F)cc(-c2ccc(Cl)c(Cl)c2)nc1SCCN1CCOCC1	G9a inh 56.2µM
CC1CCCCC1NC(=O)c1ccncc1 (stereo not given)	none
COCc1cc(=O)[nH]c2cc(NC(=O)C3CC3)c(C)cc12	none
Cc1cccc(-c2cc3nc4c(c(N5CCOCC5)n3n2)CCCC4)c1	none
COc1ccc(OC)c2sc(N(CCCN(C)C)C(=O)CCS(=O)(=O)c3ccccc3)nc12	G9a inh 20µM
O=C(O)Cn1cc(/C=C/[N+](=O)[O-])c2ccccc21	G9a inh 56µM
CCOC(=O)/C=C1\SCC(=O)N1CC(=O)NC(C)C	G9a inh 3.55µM
CCOc1ccccc1-c1nnc2n1N=C(c1ccccc1OC)CS2	none (no result: G9a inh, CtBP-E1A inh, BAZ2B block, HP1b chromo inh, Six1-Eya2 inh)
COc1ccc(CC(=O)Nc2cc(S(=O)(=O)N3CCOCC3)ccc2N2CCCC2)cc1	none (no result: G9a inh, JMJD2A Tudor inh, BAZ2B block, HP1b chromo inh)
COc1cc(C)c(CNc2ccc(OC)c(OC)c2)cc1C	G9a inh inconclusive, BAZ2B block 45µM (no result: JMJD2A Tudor inh, CtBP-E1A inh, HP1b chromo inh, Six1-Eya2 inh)
